Assay results taken from PubChem BioAssay AID1963317 (National Center for Advancing Translational Sciences (NCATS), 2024).
Inconclusive results are not listed. Values without a mark were called inactive. Calls come from the whole dose curve.

Target: Tyrosine-protein kinase ABL1 (Homo sapiens) (UniProt P00519)
Test: ABL1 kinase (ABL1-N-HiBiT) enzymatic inhibition screen - Functional assay
Conditions: luminescence; series mostly up to 57.5 µM; activity change, negative = inhibition: at the top concentration
Description: National Center for Advancing Translational Sciences (NCATS),
National Institute of Health (NIH), Maryland
Discovery and optimization of novel protein-binding ligands underlies many of the methods and applications of biology, drug discovery, clinical diagnostics, and environmental toxicology. Assays for detecting the interaction of, for example, a molecule with a macromolecular target also referred to here as the target of interest (TOI) is dependent on a compatible output technology. Depending on the nature and knowledge surrounding the TOI, whether a receptor, enzyme, regulatory subunit or scaffold, or a sequence-defined nucleic acid folded into a complex tertiary structure, assay strategies can vary widely.
Here we exploit ligand-biased changes in the structural dynamics of the target protein to control reporter alpha complementation allowing a non-competitive, non-functional, non-separation measure of ligand-target interaction.
Using a chemical library of >1,200 compounds enriched for scaffolds known to be associated with the inhibition of firefly luciferase (FLuc) activity (PubChem AIDs 2309) we first illustrate and compare the Structural Dynamics Response (SDR) assay vs. the standard functional FLuc enzyme assay (2). Secondly, we show the specificity and sensitivity of the SDR for the Abelson tyrosine kinase (ABL1) compared to the serine/threonine protein kinase A, using an enriched chemical library of 128 compounds selected, in part, for activity annotated with ABL1 kinase activity using the Pharos database (3).
(1) A. S. Dixon et al., NanoLuc Complementation Reporter Optimized for Accurate Measurement of Protein Interactions in Cells.
Chemistry & Biology, 19, 1060 - 1072 (2012).
(3) K. J. Kelleher et al., Pharos 2023: an integrated resource for the understudied human proteome. Nucleic Acids Res 51, D1405-D1416 (2023).
PROTOCOL TABLE (as described by Inglese J, Shamu CE and Guy RK. 2007)
SEQUENCE No. (e.g., 1, 2, 3, etc.); […] (e.g., C. elegans, Compounds, Incubation, Read, etc.); VALUE and DESCRIPTION.
1. Reagent. Dispense 4 uL ABL1-N-HiBiT enzyme per well at a final enzyme concentration of 10 nM in buffer with 87.5 uM ATP (functional assay) into columns 2-48 of four replicate Greiner 1536-well white, solid bottom high base, medium plates per assay. Dispense respective buffer without enzyme at 4 uL/well in column 1 of assay plates using BioRaptr 2.
2. Compounds. Library compounds added at 23 nL/well by pin transfer. DMSO neutral control and imatinib positive control added at 25 nL/well, transfer by Mosquito dispenser.
3. Incubation. Incubate enzyme and compounds at room temperature for 30 min, protected from light.
4. Reagent. (Functional assay) Transfer 25 nL of abltide peptide substrate to each well of four replicate kinase assay plates with Mosquito dispenser.
5. Incubation. (Functional assay) Kinase enzyme incubated with peptide substrate for 3 h at room temperature, protected from light.
6. Reagent. (Functional assay) Add 4 uL/well of Kinase-Glo Plus reagent (Promega) to kinase activity assay plates, in the presence of ATP.
7. Detector. (Functional assay) Luminescence measured using CCD-based camera (ViewLux) with settings as follows: Exposure, 1 sec; Gain, High; Speed, Slow; Binning, 2X.
Inglese J, Shamu CE and Guy RK, Reporting data from high throughput screening of small molecule libraries, Nature Chemical Biology, 2007, 3(8): 438-441. doi.org/10.1038/nchembio0807-438.

Tyrosine-protein kinase ABL1 (Homo sapiens), sequence (P00519 whole entry, looked up): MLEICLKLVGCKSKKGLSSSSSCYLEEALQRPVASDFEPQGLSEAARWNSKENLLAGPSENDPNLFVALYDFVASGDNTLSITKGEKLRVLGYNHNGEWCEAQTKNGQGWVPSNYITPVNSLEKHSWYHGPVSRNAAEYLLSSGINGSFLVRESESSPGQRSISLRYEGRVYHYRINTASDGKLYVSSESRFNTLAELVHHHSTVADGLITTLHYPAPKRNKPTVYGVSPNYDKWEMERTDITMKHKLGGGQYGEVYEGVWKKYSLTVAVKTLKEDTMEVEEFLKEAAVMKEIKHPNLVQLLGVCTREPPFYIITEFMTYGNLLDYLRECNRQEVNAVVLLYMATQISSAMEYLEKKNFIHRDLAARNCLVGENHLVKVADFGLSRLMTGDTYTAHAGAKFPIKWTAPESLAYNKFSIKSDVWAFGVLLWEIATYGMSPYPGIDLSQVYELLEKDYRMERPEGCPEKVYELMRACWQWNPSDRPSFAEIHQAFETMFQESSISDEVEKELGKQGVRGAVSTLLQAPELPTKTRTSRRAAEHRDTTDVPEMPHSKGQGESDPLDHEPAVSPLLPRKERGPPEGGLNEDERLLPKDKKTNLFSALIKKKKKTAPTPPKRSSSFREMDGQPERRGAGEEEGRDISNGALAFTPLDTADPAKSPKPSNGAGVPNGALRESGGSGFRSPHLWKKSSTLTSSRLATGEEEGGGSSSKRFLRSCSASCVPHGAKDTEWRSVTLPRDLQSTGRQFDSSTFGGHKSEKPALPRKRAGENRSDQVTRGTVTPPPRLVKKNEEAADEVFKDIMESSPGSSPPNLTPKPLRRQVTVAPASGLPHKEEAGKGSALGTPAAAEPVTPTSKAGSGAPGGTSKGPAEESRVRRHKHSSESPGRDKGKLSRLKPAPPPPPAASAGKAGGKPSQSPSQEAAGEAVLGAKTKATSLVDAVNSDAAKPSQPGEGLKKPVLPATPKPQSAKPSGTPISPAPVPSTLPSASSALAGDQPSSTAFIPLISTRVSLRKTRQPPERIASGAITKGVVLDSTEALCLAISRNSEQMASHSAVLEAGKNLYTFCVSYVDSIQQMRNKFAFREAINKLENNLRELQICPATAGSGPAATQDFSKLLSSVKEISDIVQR

Row | Compound | activity change, negative = inhibition
1 | O=[N+]([O-])O[C@H]1CO[C@H]2[C@@H]1OC[C@H]2O[N+](=O)[O-] | 28.1%
2 | N#Cc1cn([C@@H]2O[C@H](CO)[C@H](O)[C@@H]2O)c2ncnc(N)c12 | 23.6%
3 | O=C(NCCCNc1nc(Nc2ccc(N3CCOCC3)cc2)ncc1C1CC1)C1CCC1 | 22.3%
4 | CCNC(=O)C[C@@H]1N=C(c2ccc(Cl)cc2)c2cc(OC)ccc2-n2c(C)nnc21 | 30%
5 | C/C(O)=C(\C#N)C(=O)Nc1cc(Br)ccc1Br | 36.4%
6 | Cc1[nH]nc2ccc(-c3cncc(OC[C@@H](N)Cc4c[nH]c5ccccc45)c3)cc12 | 32.6%
